TDP1 inh: inhibitors of human tyrosyl-DNA phosphodiesterase TDP1; AID 485290; recombinant TDP1, AlphaScreen DNA substrate cleavage; hit rate 0.28% among 350,000; Potency, µM (titrated, usually from 130 µM), without a hit: top-dose activity change, negative = inhibition, actives largely listed as inhibitors; Q9NUW8; also: % is scaled to controls: 0 for no effect and ±100 for the full control effect; nearly all actives have a fitted effect of over 40% in size
Target sequence (Q9NUW8 whole entry, looked up): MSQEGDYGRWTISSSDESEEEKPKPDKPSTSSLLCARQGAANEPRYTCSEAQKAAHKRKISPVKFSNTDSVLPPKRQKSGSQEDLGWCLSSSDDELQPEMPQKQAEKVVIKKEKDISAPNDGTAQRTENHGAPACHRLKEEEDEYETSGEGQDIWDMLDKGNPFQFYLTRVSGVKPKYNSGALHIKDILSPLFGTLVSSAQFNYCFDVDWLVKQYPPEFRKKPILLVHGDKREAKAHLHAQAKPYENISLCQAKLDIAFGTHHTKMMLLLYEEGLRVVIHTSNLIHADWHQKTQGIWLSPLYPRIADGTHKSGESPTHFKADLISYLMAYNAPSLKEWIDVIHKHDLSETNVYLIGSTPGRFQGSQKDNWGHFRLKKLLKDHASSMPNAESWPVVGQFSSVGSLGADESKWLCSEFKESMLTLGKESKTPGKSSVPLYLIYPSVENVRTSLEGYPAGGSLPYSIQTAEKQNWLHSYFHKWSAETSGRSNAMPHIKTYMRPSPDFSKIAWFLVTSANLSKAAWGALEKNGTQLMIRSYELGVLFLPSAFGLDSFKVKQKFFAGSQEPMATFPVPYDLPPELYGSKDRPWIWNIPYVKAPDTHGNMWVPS
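Recombinant E. coli-expressed Tdp1 (1 nM) preincubated with compound 15 min at RT, then 5'-biotin/3'-phosphotyrosine-FITC DNA substrate (15 nM) added for 5 min. AlphaScreen beads (10 ug/ml) added, 10 min RT; tyrosine-FITC cleavage read as signal loss.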
TDP1 cell noCPT: qHTS for Inhibitors of human tyrosyl-DNA phosphodiesterase 1 (TDP1): qHTS in cells in absence of CPT | DT40 Tdp1-/- hTDP1 cells, no CPT, ATP luminescence, 48 h | Potency, µM (titrated, usually from 46.2 µM), without a hit: top-dose activity change, negative = growth inhibition, most hits filed as inhibitors | hit rate 15% among 420,000; also: % is scaled to controls: 0 for no effect and ±100 for the full control effect; nearly all actives have a fitted effect of over 55% in size
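Stably hTDP1-transfected Tdp1-null chicken DT40 cells were treated with library compounds minus camptothecin and grown for at least 48 hr at 37 °C, after which cellular ATP was quantified by luminescence.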
ClpP mod: qHTS Assay for Activators of ClpP | ATP-dependent Clp protease proteolytic subunit (Bacillus subtilis (strain 168)), P80244 | Potency, µM (doses to about 57.5 µM), without a hit: top-dose activity change, negative = active | hit rate 1.9% among 340,000 | purified B. subtilis ClpP, FRET peptide cleavage, 20 min; active = well fitted falling curve with a large enough effect; inconclusive = small, poorly fitted or top-dose-only effect; inactive = no such curve, though single readings can be large or run the other way; also: the source files actives as falling curves though it sought activators and does not explain the sign; nearly all actives have a fitted effect of over 65% in size
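Purified B. subtilis ClpP, 10 microg/mL final in Tris/HCl pH8 with KCl, BSA, glycerol and Tween-20, cleaved an Abz/nitrotyrosine-quenched decapeptide. Fluorescence (ex 320, em 430) was read at 0 and 20 min at room temperature. Delta was normalized to 5.8 microM ADEP and DMSO/no-enzyme controls.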
DT40 TDP1 CPT: growth inhibition of DT40 Tdp1-/-;hTDP1 cells with camptothecin (screen for TDP1 inhibitors). hit rate 12% among 420,000. Potency, µM (top dose mostly 46.2 µM), without a hit: at the highest dose activity change, negative = growth inhibition, most hits filed as inhibitors. chicken DT40 Tdp1-/-;hTDP1 cells + 20 nM CPT, ATP luminescence, 48 h; also: % is scaled to controls: 0 for no effect and ±100 for the full control effect; nearly all actives have a fitted effect of over 55% in size
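Chicken DT40 Tdp1-/- cells complemented with human TDP1, 400 cells/well, exposed to compounds plus 20 nM camptothecin for at least 48 h at 37 C; viability read as ATP content by CellTiter-Glo luminescence.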
* = called active by the depositor; [ ] = remark or other dose. Most compounds without a hit are left out; they make up all but 17% or so of the library. Unless noted, calls follow the shape of the dose curve; as a rule, active = well fitted curve in the direction sought with a large enough effect; inconclusive = small, poorly fitted or top-dose-only effect, or another doubt; inactive = no such curve, though single readings can be large; an effect the other way counts as inactive or inconclusive. Potency is read from the fitted curve at half-maximal effect.

For CC1Oc2cc3c(-c4c(O)cc(O)c5c(O)c6c(cc45)OC(C)C(C)C6=O)c(O)cc(O)c3c(O)c2C(=O)C1C (configuration not stated) the results were TDP1 inh 7.6%, TDP1 cell noCPT 0.116µM*, ClpP mod 0.4% and DT40 TDP1 CPT 0.0164µM*.
`COC(=O)C1=C(c2cc3ccccc3o2)C[C@@H]2CC[C@H]1N2C(=O)NCCCOC(C)C` gave TDP1 cell noCPT 11.6µM*, ClpP mod -0.4% and DT40 TDP1 CPT inconclusive.
`CCOC(=O)c1nc2ccccc2c(=O)n1-c1ccc(C)cc1C` gave TDP1 inh 0.0%, TDP1 cell noCPT 10.3µM*, ClpP mod -13.8% and DT40 TDP1 CPT 8.2µM*.
For C/C=C(/C)C(=O)O[C@H]1C(C)=C2[C@H]([C@@H]1OC(=O)CCCCCCC)[C@@](C)(OC(C)=O)C[C@H](OC(=O)CCC)[C@@]1(O)[C@H]2OC(=O)[C@@]1(C)O the results were TDP1 inh 15.8%, TDP1 cell noCPT -8.2%[21.1 µM] and DT40 TDP1 CPT inconclusive.
Screening CC(=O)O[C@H]1C[C@H](O[C@H]2[C@@H](O)C[C@H](O[C@H]3[C@@H](O)C[C@H](OC4CC[C@@]5(C)[C@H](CC[C@@H]6[C@@H]5CC[C@]5(C)[C@@H](C7=CC(=O)OC7)CC[C@]65O)C4)O[C@@H]3C)O[C@@H]2C)O[C@H](C)[C@H]1O[C@@H]1O[C@H](CO)[C@@H](O)[C@H](O)[C@H]1O (some centres not stated) returned TDP1 cell noCPT 0.299µM* and DT40 TDP1 CPT 0.335µM*.
`O=c1[nH]c2ccccc2n1C1CCN(C(c2nnnn2Cc2ccccc2)C2CC2)CC1` (configuration not stated) gave TDP1 cell noCPT 20.6µM*, ClpP mod -0.7% and DT40 TDP1 CPT 16.4µM*.
`Cc1c(C(=O)c2cccc3ccccc23)c2cccc3c2n1[C@@H](CN1CCOCC1)CO3` gave TDP1 inh 9.2%.
CC1CN(c2ccc([N+](=O)[O-])c3cccnc23)CC(C)N1 (configuration not stated) was read as TDP1 inh 2.0%, TDP1 cell noCPT 23.1µM*, ClpP mod 1.4% and DT40 TDP1 CPT -21.3%.
Screening O=c1[nH]c(=O)n(Cc2ccco2)c(O)c1C=NCc1cccs1 returned TDP1 inh -8.2%, TDP1 cell noCPT -13.9%, ClpP mod -1.6% and DT40 TDP1 CPT 1.5%.
CCCCCn1c(=O)c(C(=O)Nc2ccccc2S(N)(=O)=O)c(O)c2ccccc21 was read as TDP1 inh -2.8%, TDP1 cell noCPT 4.61µM* and DT40 TDP1 CPT 6.51µM*.
`COc1cc(-c2nc3ccc(Cl)cn3c2Nc2ccc3c(c2)OCCO3)ccc1O` gave TDP1 inh 10.0%, TDP1 cell noCPT inconclusive, ClpP mod inconclusive and DT40 TDP1 CPT inconclusive.
For CCOc1ccc(CN2CCCC(C(=O)c3ccccc3OC)C2)cc1 (configuration not stated) the results were TDP1 inh 3.6%, TDP1 cell noCPT inconclusive and DT40 TDP1 CPT inconclusive.
`CCCCC/C=C\C/C=C\C/C=C\C/C=C\CCCC(=O)N(Cc1ccc(O)c(Cl)c1)Cc1ccc(O)c(Cl)c1` gave TDP1 inh -3.1%.
`O=C(Cn1c(=O)n(Cc2ccccc2)c(=O)c2sc3ccccc3c21)NCc1ccccc1Cl` gave TDP1 inh 3.8%, TDP1 cell noCPT inconclusive, ClpP mod -14.5% and DT40 TDP1 CPT -17.3%.
For CO[C@H]1[C@@H](O)C[C@H](O[C@H]2[C@@H](O)C[C@H](O[C@H]3[C@@H](O)C[C@H](O[C@H]4CC[C@@]5(C)[C@H](CC[C@@H]6[C@@H]5C[C@@H](O)[C@]5(C)[C@@H](C7=CC(=O)OC7)CC[C@]65O)C4)O[C@@H]3C)O[C@@H]2C)O[C@@H]1C the results were TDP1 cell noCPT 0.376µM* and DT40 TDP1 CPT 0.531µM*.
For CCOC(=O)C(O)(c1ccc(N(C)C(=O)COc2ccccc2)cc1)C(F)(F)F (configuration not stated) the results were TDP1 cell noCPT 0.2%, ClpP mod -1.8% and DT40 TDP1 CPT -9.1%.
`COc1cccc(C(=O)C2CCCN(Cc3ccccn3)C2)c1` (configuration not stated) gave TDP1 cell noCPT inconclusive and DT40 TDP1 CPT -0.9%.
`CS(=O)(=O)c1ccc(C(=O)N2CCC(C(=O)O)(c3ccccc3)CC2)cc1` gave TDP1 inh 10.6%, TDP1 cell noCPT -2.1% and DT40 TDP1 CPT -0.2%.
`CO[C@H]1C=CCCC=CC(=O)O[C@H]([C@H](C)C(=O)CCCC2CC(=O)NC(=O)C2)C(C)=C[C@@H](C)[C@@H]1O` gave TDP1 cell noCPT 6.51µM*, ClpP mod 1.7% and DT40 TDP1 CPT 16.4µM*.
Screening CN(Cc1cccc(-c2ccncc2)c1)C(=O)Oc1ccccc1Cl returned TDP1 cell noCPT inconclusive, ClpP mod 1.6% and DT40 TDP1 CPT inconclusive.
For CC(=O)CC1CCCCN1 (configuration not stated) the results were TDP1 inh 4.5%, TDP1 cell noCPT 0.6% and DT40 TDP1 CPT -2.1%.
CCC1CN2CCC1CC2C(Oc1cc2ccccc2c2ccccc12)c1ccnc2ccc(O)cc12 (configuration not stated) was read as TDP1 inh 7.9%[21 µM].
CC(C)N(Cc1nccn1C)C(=O)CCc1nnc(CCCc2ccccc2)o1 was read as TDP1 inh 2.6%, TDP1 cell noCPT inconclusive, ClpP mod 1.5% and DT40 TDP1 CPT -0.8%.
Screening CC(=O)O[C@H]1C[C@@H]2CC[C@@H]3[C@H](CC[C@]4(C)C(=O)CC[C@@H]34)[C@@]2(C)C[C@@H]1OC(C)=O returned TDP1 cell noCPT inconclusive, ClpP mod -0.4% and DT40 TDP1 CPT 23.1µM*.
For Cc1cc(C)cc(NC(=O)CSc2oc(-c3cccs3)nc2S(=O)(=O)c2ccc(Br)cc2)c1 the results were TDP1 inh -2.9%, TDP1 cell noCPT 6.51µM*, ClpP mod -0.2% and DT40 TDP1 CPT 5.8µM*.
`COC(=O)C1=C(c2cc3ccccc3s2)C[C@@H]2CC[C@H]1N2C(=O)N1CCC(O)CC1` gave TDP1 cell noCPT 23.1µM*, ClpP mod -3.1% and DT40 TDP1 CPT 14.6µM*.
`CC(C)(C)C(=O)N1Cc2cc(-c3ccccc3)ccc2-n2nncc2C1` gave TDP1 cell noCPT inconclusive, ClpP mod 0.8% and DT40 TDP1 CPT 16.4µM*.
For COc1ccc(CNCCc2c[nH]c3ccccc23)c(OC)c1OC the results were TDP1 cell noCPT 11.6µM* and DT40 TDP1 CPT 16.4µM*.
For COc1ccc2[nH]cc(CCN)c2c1 the results were TDP1 inh 10.9%[56.1 µM], TDP1 cell noCPT -26.8%, ClpP mod -12.0% and DT40 TDP1 CPT inconclusive.
Screening COCC(=O)N1CCC2(CCCN(Cc3ccncc3)C2)CC1 returned TDP1 cell noCPT -10.6% and DT40 TDP1 CPT 3.6%.
For CCOc1cc(-c2ccc(N)c(OCC)c2)ccc1N the results were TDP1 inh -1.0%, TDP1 cell noCPT inconclusive, ClpP mod 31.6µM* and DT40 TDP1 CPT 11.6µM*.
For NCCNC[C@@H](N)CCCN=C(N)N[N+](=O)[O-] the results were TDP1 inh 18.7%.

From PubChem
